Paper PMC4336329 (PLoS ONE, 2015)
The whole screen tested about 310,000 compounds, of which about 14,000 (4.5%) showed an effect of 50% or more. Effects have a minus sign here. This excerpt belongs to a sample that is enriched for strong results.

Each compound was assayed against human ether-à-go-go-related gene (hERG) potassium channel (human, UniProt Q12809) (assay: primary screen, population patch clamp on CHO cells stably expressing hERG; higher = less effect of the substance).
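Note: peak tail current of the secondary pulse compared with the same well before compound.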

human ether-à-go-go-related gene (hERG) potassium channel, sequence (Q12809 whole entry, looked up): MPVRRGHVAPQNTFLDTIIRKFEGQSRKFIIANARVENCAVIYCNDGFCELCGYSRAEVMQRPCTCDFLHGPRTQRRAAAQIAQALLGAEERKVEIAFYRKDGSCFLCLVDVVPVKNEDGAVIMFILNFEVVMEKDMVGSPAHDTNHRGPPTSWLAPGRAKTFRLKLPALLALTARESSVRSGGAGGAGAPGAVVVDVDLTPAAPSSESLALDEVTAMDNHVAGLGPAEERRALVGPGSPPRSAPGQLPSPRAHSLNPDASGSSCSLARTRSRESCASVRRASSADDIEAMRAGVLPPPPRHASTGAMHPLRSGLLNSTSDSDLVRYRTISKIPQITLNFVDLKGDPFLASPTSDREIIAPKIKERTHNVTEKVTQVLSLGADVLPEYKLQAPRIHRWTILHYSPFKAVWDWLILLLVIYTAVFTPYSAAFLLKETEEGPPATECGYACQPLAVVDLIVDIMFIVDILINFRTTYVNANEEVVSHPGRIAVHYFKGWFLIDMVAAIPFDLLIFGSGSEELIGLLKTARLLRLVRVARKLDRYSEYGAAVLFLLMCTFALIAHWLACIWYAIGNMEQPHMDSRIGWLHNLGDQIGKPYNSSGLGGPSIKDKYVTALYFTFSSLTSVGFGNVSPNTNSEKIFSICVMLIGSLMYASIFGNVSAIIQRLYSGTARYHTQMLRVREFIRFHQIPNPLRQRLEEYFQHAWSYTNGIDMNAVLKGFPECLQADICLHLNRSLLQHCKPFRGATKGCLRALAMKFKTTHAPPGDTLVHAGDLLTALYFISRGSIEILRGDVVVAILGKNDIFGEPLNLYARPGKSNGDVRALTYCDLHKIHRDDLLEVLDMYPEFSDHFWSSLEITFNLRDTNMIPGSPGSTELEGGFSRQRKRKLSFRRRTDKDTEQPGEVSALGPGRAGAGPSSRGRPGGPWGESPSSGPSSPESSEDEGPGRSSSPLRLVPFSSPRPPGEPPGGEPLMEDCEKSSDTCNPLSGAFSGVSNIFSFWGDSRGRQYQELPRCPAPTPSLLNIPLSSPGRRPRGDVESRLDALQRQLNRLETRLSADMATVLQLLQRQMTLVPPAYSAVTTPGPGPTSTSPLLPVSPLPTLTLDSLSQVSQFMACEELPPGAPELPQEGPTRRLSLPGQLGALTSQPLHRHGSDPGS

First: CCn1c(SCC(=O)N2CCCc3ccccc32)nc2c(c1=O)SC(C)C2 (stereo not shown)
Second: NNC(=O)c1c(O)c2cccc3c2n(c1=O)CCC3
The “hERG current change (%, negative = inhibition) at 10uM” value of the first is lower: -24.7% for the first, 22.4% for the second.

First: O=C(O)/C=C/c1ccccc1Oc1ccc(Cl)cc1Cl
Second: COC(C(=O)N/N=C(\C)CC(=O)Nc1ccc(Cl)cc1C)c1ccccc1 (stereo not shown)
The “hERG current change (%, negative = inhibition) at 10uM” value of the first is higher: -8.85% for the first, -10.5% for the second.

First: CC(NC(=O)C[n+]1cccc(Br)c1)c1ccccc1.[Cl-] (stereo not shown)
Second: O=C(C[n+]1cccc(NC(=O)c2ccccc2)c1)c1ccccc1.[Br-]
The “hERG current change (%, negative = inhibition) at 10uM” value of the first is higher: 17.6% for the first, -18.1% for the second.

Going from `CCOC(=O)CSc1nc(C)cc(C)n1` to `CCCC(c1nnnn1CC(=O)OCC)N(Cc1cc2c(C)cc(C)cc2[nH]c1=O)C1CCCC1` (stereo not shown), the “hERG current change (%, negative = inhibition) at 10uM” value rises from 7.29% to 22.1%.

First: FC(F)(F)c1ccccc1CNCc1ccc2c(c1)OCO2
Second: O=C(O)c1cccc(CSc2nc(-c3ccc(Cl)cc3)cc(C(F)(F)F)n2)c1
The “hERG current change (%, negative = inhibition) at 10uM” value of the first is higher: 0.962% for the first, -0.199% for the second.

Going from `O=C(Nc1ccccc1OC(F)F)c1oc2ccccc2c1COc1ccccc1` to `O=C(C[n+]1ccc2ccccc2c1)c1cccc2ccccc12.[Br-]`, the “hERG current change (%, negative = inhibition) at 10uM” value falls from 0.283% to -72.8%.

Going from `COc1ccc(-n2c(Cc3cc(=O)[nH]c(=O)[nH]3)nnc2SCC(=O)Nc2cc(C(F)(F)F)ccc2Cl)cc1` to `CCOc1ccc(-c2nc(N)ncc2Oc2ccc(OC)cc2)c(O)c1`, the “hERG current change (%, negative = inhibition) at 10uM” value rises from -3.73% to -2.1%.

Going from `O=C1CC2(CCCC2)Oc2ccc(Cl)cc21` to `O=C1CC2(CCCCCC2)Oc2ccc(Cl)cc21`, the “hERG current change (%, negative = inhibition) at 10uM” value rises from 8.19% to 9.01%.

Compared with `O=C1CC2(CCN(C(=O)c3c(F)cccc3F)CC2)Oc2ccccc21`, `O=C1CC2(CCN(C(=O)c3ccccc3F)CC2)Oc2ccccc21` is lower in “hERG current change (%, negative = inhibition) at 10uM” value: -34.2% for the first, -73.2% for the second.

Going from `O=C1CC2(CCN(C(=O)c3ccccc3Br)CC2)Oc2ccccc21` to `CC(=O)N1CCC2(CC1)CC(=O)c1cc(Cl)ccc1O2`, the “hERG current change (%, negative = inhibition) at 10uM” value rises from -76.9% to -55.2%.

First: O=C1CC2(CCCCCC2)Oc2ccccc21
Second: O=C1CC2(CCCCC2)Oc2ccccc21
The “hERG current change (%, negative = inhibition) at 10uM” value of the first is lower: -6.74% for the first, 14.4% for the second.

Compared with `O=C(c1ccccc1F)N1CCC2(CC1)OCCO2`, `O=C(Nc1ccccc1C(=O)N1CCCCC1)c1cc(F)c(F)cc1Cl` is lower in “hERG current change (%, negative = inhibition) at 10uM” value: 30.8% for the first, 1.47% for the second.

Going from `Cc1ccc(SC(C)C(=O)N2CCC(C(N)=O)CC2)cc1` (stereo not shown) to `CC(C)C(=O)Nc1cccc(NC(=O)c2cccc([N+](=O)[O-])c2)c1`, the “hERG current change (%, negative = inhibition) at 10uM” value falls from 20.1% to -30.9%.

Going from `Cc1cccc(CNc2ccc(C(CC(N)=O)NC(=O)c3cccc(Br)c3)cc2[N+](=O)[O-])c1` (stereo not shown) to `CCC(=O)Nc1cccc(NC(=O)c2cccc([N+](=O)[O-])c2)c1`, the “hERG current change (%, negative = inhibition) at 10uM” value falls from -19.8% to -61.2%.

Going from `O=C(C[n+]1cccc(C(=O)Nc2ccccc2)c1)c1ccc([N+](=O)[O-])cc1.[Br-]` to `O=C(Nc1ccccc1)c1ccc[n+](Cc2ccc([N+](=O)[O-])cc2)c1.[Br-]`, the “hERG current change (%, negative = inhibition) at 10uM” value rises from -73.1% to -4.25%.

Going from `O=C(C[n+]1ccn(-c2ccccc2)c1)c1ccc([N+](=O)[O-])cc1.[Br-]` to `O=C(Cn1cc[n+](Cc2ccccc2)c1)c1ccc([N+](=O)[O-])cc1.[Br-]`, the “hERG current change (%, negative = inhibition) at 10uM” value rises from -61.3% to -23.7%.

Compared with `O=C(C[n+]1cccc(NC(=O)c2ccccc2)c1)c1ccc(NC(=O)c2ccccc2)cc1.[Br-]`, `NC(=O)c1ccc[n+](CC(=O)c2ccc(NC(=O)c3ccccc3)cc2)c1.[Br-]` is higher in “hERG current change (%, negative = inhibition) at 10uM” value: 1.37% for the first, 27.1% for the second.

First: O=C(C[n+]1ccc2ccccc2c1)c1ccc(NC(=O)c2ccccc2)cc1.[Br-]
Second: O=C(C[n+]1ccc2ccccc2c1)c1ccccc1.[Br-]
The “hERG current change (%, negative = inhibition) at 10uM” value of the first is higher: -0.135% for the first, -22.5% for the second.

First: O=C(Nc1cccc([N+](=O)[O-])c1)c1cccc(C(=O)Nc2cccc([N+](=O)[O-])c2)c1
Second: O=[N+]([O-])c1cccc(CSC2=NCCN2S(=O)(=O)c2ccccc2)c1
The “hERG current change (%, negative = inhibition) at 10uM” value of the first is higher: 24.1% for the first, -6.78% for the second.

Compared with `C=Cn1cc[n+](CC(=O)c2ccc(-c3ccccc3)cc2)c1.[Br-]`, `Cc1cc(C(=O)c2ccc3ccccc3c2)c(C)o1` is lower in “hERG current change (%, negative = inhibition) at 10uM” value: 7.91% for the first, 2.09% for the second.

Going from `COc1ccc(/C=C/C(=O)O)cc1S(=O)(=O)NCC1CCCO1` (stereo not shown) to `COc1ccc(N2CCN(S(=O)(=O)c3ccc4c(c3)CCCC4)CC2)c([N+](=O)[O-])c1`, the “hERG current change (%, negative = inhibition) at 10uM” value falls from 14.1% to 6.51%.

For `Cn1ncc([N+](=O)[O-])c1C(=O)N/N=C/c1ccc(F)cc1`, the “hERG current change (%, negative = inhibition) at 10uM” value was -9.05%.
